Measurements taken from PubChem BioAssay (Tox21).
Results filed as inconclusive are left out. Where a call stands in place of a potency, no number is given. Calls of active or inactive are those of the source. Unless noted, calls come from the whole dose curve; as a rule, active = well fitted curve in the direction sought with a large enough effect in the repeat runs; inconclusive = weak or mixed curves; inactive = no such curve, though single readings can be large; an effect the other way counts as inactive or inconclusive.

Assays:
[1] = qHTS assay to identify small molecule antagonists of the estrogen receptor alpha (ER-alpha) signaling pathway using the BG1 cell line in the presence of 0.1 nM 17-beta-estradiol - cell viability counter screen (AID 1259241); note: nearly all actives have a fitted effect of over 40% in size; note: potency is the fitted concentration of half-maximal effect
Method in brief: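 Measures cytotoxicity alongside the ER-alpha antagonist readout: VM7Luc4E2 cells, charcoal-stripped serum, 0.1 nM 17beta-estradiol final, 22 hr compound incubation at 37C, CellTiter-Fluor fluorescence.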

[2] = qHTS assay to identify small molecule antagonists of the androgen receptor (AR) signaling pathway using the MDA cell line in the presence of 0.5 nM R1881 - cell viability counter screen (AID 1259242); note: nearly all actives have a fitted effect of over 45% in size; note: potency is the fitted concentration of half-maximal effect
Method in brief: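 Live-cell protease fluorescence, CellTiter-Fluor, 30 min at 37C. Cells: MDA-kb2, 3,000/well, preincubated 5 hr. Compounds plus 0.5 nM R1881 final, 16 hr, 37C, 0% CO2.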

[3] = qHTS assay to identify small molecule HDAC inhibitors (AID 1259364);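 note: wild-type HCT-116 cells with endogenous class I/II HDAC activity; top concentration of the series differs between compounds; nearly all actives have a fitted effect of over 45% in size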
Method in brief: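 HCT-116 (wild type), 1,500 cells/well, overnight; compound 2 hr 37C 5% CO2; HDAC-Glo I/II reagent 30 min RT; luminescence readout.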

[4] = qHTS assay to identify small molecule HDAC inhibitors - cell viability counter screen (AID 1259365); note: series mostly up to about 92 µM; nearly all actives have a fitted effect of over 50% in size
Method in brief: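 Following a 2hr exposure of overnight-plated wild-type HCT-116 cells to DMSO-delivered compounds, CellTiter-Glo was added and luminescence recorded after 30min at room temperature.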

[5] = qHTS assay to identify small molecule antagonists of the sonic hedgehog signaling (Shh) pathway - cell viability counter screen (AID 1259367); note: nearly all actives have a fitted effect of over 55% in size; note: potency is the fitted concentration of half-maximal effect
Method in brief: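 Viability was read by CellTiter-Fluor fluorescence in the same wells, reagent added 23 hr into compound treatment and incubated 1 hr at 37C. The 3T3 Gli1-Luc reporter cells (2,000/well) received conditioned medium after compound and ran 24 hr.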

[6] = qHTS assay to identify small molecule agonists of the sonic hedgehog signaling (Shh) pathway (AID 1259368; calls by dose curve;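 note: NIH/3T3-derived 3T3Gli1-Luc cells carrying a stable Gli1-driven firefly luciferase reporter; series mostly up to about 92 µM; nearly all actives have a fitted effect of over 15% in size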)
Method in brief: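 Read-out: firefly luciferase luminescence from a Gli1 response element reporter stably integrated in NIH/3T3-derived 3T3Gli1-Luc cells, measured 30 min at room temperature after reagent addition. Compound exposure lasted 24 hr at 37 C, 5% CO2.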

[7] = qHTS assay to identify small molecule agonists of the sonic hedgehog signaling (Shh) pathway - cell viability counter screen (AID 1259366); note: nearly all actives have a fitted effect of over 50% in size; note: potency is the fitted concentration of half-maximal effect
Method in brief: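 After a 4hr attachment at 37C, NIH/3T3 cells bearing an integrated Gli1-driven luciferase reporter were dosed with compounds. Treatment lasted 24hr, with the final hour including CellTiter-Fluor for a fluorescence viability measurement.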

Compound | Potency [1] | Potency [2] | Potency [3] | Potency [4] | Potency [5] | Potency [6] | Potency [7]
Cc1cccc(O)c1N | 61.8 µM (active) | inactive | inactive | inactive | 61.8 µM (active) | inactive | 
C=C(C)CCCC(C)CCO (stereo not drawn) | inactive | inactive | inactive | inactive | inactive |  | inactive
CCC(OCCCOC)OC(C)=O (stereo not drawn) | inactive | inactive | inactive | inactive | inactive | inactive | inactive
O=C1CCCCCCCCCCOCCCCO1 | inactive | inactive | inactive | inactive | inactive | inactive | 
OCCN1CCN(CCCN2c3ccccc3Sc3ccc(Cl)cc32)CC1 | inactive | inactive | inactive | inactive | 13.3 µM (active) | inactive | 13.3 µM (active)
CCC(C)COC(C)=O (stereo not drawn) | inactive | inactive | inactive | inactive | inactive | inactive | inactive
c1csc(SSc2cccs2)c1 | inactive | inactive | inactive | inactive | 43.3 µM (active) | inactive | 43.3 µM (active)
N#CCCN(CCO)CCO | inactive | inactive | inactive | inactive | inactive | inactive | 
O=C1c2ccccc2C(=O)N1CCc1noc(-c2ccc(CN3CCCCCC3)s2)n1 | inactive | inactive | inactive | inactive | inactive | inactive | inactive
CCC1(CO)COCOC1 | inactive | inactive | inactive | inactive | inactive | inactive | inactive
CCC1CO1 (stereo not drawn) | inactive | inactive | inactive | inactive | inactive | inactive | 
CC1CC(C)C(=O)C1=O (stereo not drawn) | inactive | inactive | inactive | inactive | inactive | inactive | inactive
CC(C)C=O | inactive | inactive | inactive | inactive | inactive |  | 
CCCCCCCCCCC(=O)O | inactive | inactive | inactive | inactive | inactive | inactive | inactive
O=C1NCCN1CCO | inactive | inactive | inactive | inactive | inactive | inactive | inactive
CC=C(Cl)Cl | inactive | inactive | inactive | inactive | inactive | inactive | inactive
N#CCc1ccc(Cl)cc1Cl | inactive | inactive | inactive | inactive | inactive | inactive | inactive
CCCCCCCCCI | inactive | inactive | inactive | inactive | inactive | inactive | inactive
CC(CCC(=O)O)C(=O)O (stereo not drawn) | inactive | inactive | inactive | inactive | inactive | inactive | inactive
CC(C)(c1ccccc1)c1ccccc1 | inactive | inactive | inactive | inactive | inactive | inactive | inactive
CCCCCCCCCCCCCCN(CCO)CCO | inactive | 48.6 µM (active) | inactive | inactive | inactive | inactive | 61.1 µM (active)
CC(C)(C)CC(=O)OCC(=O)[C@@]1(O)CC[C@H]2[C@@H]3CCC4=CC(=O)C=C[C@]4(C)[C@H]3[C@@H](O)C[C@@]21C | inactive | inactive | inactive | inactive | inactive | inactive | 
Brc1cc(Br)c(Oc2cc(Br)c(Br)cc2Br)cc1Br | inactive | inactive | inactive | inactive | inactive | inactive | inactive
C1C[C@@H]2[C@H]3CC[C@H](C3)[C@@H]2C1 | inactive | inactive | inactive | inactive | inactive |  | inactive
CC(=O)NC1(c2cccc(F)c2)CCN(CC[C@@]2(c3ccc(Cl)c(Cl)c3)CN(c3ccccc3)C(=O)CO2)CC1 | inactive | inactive | inactive | inactive |  | inactive | 24.4 µM (active)
COc1ccc(OC(=O)N(CC(=O)O)Cc2ccc(OCCc3nc(-c4ccccc4)oc3C)cc2)cc1 | inactive | inactive | inactive | inactive | inactive | inactive | inactive
CC(=O)Nc1ccc(C)cc1C | inactive | inactive | inactive | inactive | inactive |  | 
CC1=C(CC=O)C(C)(C)CCC1 | inactive | inactive | inactive | inactive | inactive |  | inactive
